Experiment: probe aWnt5a binding to arrayed compounds – biochemical, biotinylated probe, 635/667 nm fluorescence, primary screen (AID 1113);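 further: score merges 667 nm fluorescence intensity with signal-to-noise per printed feature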
Settings: small-molecule microarray, higher = more signal

| SMILES | composite z-score |
| --- | --- |
| C[C@@H]1NC(=O)[C@@H](Cc2ccccc2)NC(=O)[C@@]23C(=O)N[C@@H](Cc4ccccc4)C2[C@H](C)[C@@]2(C)O[C@H]2C3/C=C/C/C=C\CNC1=O (stereo not given in full) | -0.222 |
| COc1cccc(C)c1NC(=O)O[C@H]1[C@H](OC(=O)Nc2ccc3c(c2)OCO3)[C@@H](OC(=O)Nc2ccc3c(c2)OCO3)[C@@H](OC)O[C@@H]1CO | 0.0973 |
| C=C(COC)/C(=C/C[C@H](OC(=O)c1ccncc1)c1ccc(CO)o1)c1cnc2ccccc2c1 | -0.0758 |
| CC(C)=C1C(=O)C(c2ccccc2)=C2CN3C(=O)N(CCc4ccccc4)C(=O)[C@]3(Cc3ccc(C(F)(F)F)cc3)[C@H]21 | 0.0044 |
| CCCCNC(=O)c1ccc(C#CC(C)(C)C)c(OC(C)=O)c1 | -0.159 |
| C=CCC(OC(C)=O)[C@@H]1[C@@H](N(Cc2cccc3ccccc23)C(=O)Cc2ccc(OC)cc2)c2cc(OCCCO)ccc2N1C(=O)c1ccc(-c2ccccc2)cc1 (stereo not given in full) | -0.157 |
| COc1cc(NN2C(C(O)c3ccc(N(C)C)cc3)C=CC3C(=O)N(c4ccccc4)C(=O)C32)cc(OC)c1OC (stereo not given) | 0.112 |
| CCCC[C@@H](O)C1=C(COC)C[C@H]2C(=O)N(C)C(=O)[C@H]2[C@H]1CO | -0.0417 |
| CC1CC/C=C\[C@H]2OC34C=CCN(c5ccc6ccccc6c5)C(=O)[C@H]3N(CCCO)C(=O)[C@@H]4C2C(=O)O1 (stereo not given in full) | -0.287 |
| CC(C)C(CO)N1C(=O)[C@@H]2[C@H]3C(=O)OCC=C[C@H]3OC23C=CCN(c2ccc(Cl)cc2)C(=O)[C@@H]13 (stereo not given in full) | -0.1 |
| CCCN1C(=O)[C@@]2(Cc3ccccc31)N=C(c1ccc(OCCCO)cc1)O[C@H]2c1ccccc1 | 0.0857 |
| O=C(O)[C@@H]1[C@@H]2C(=O)N(c3ccccc3)C(=O)[C@@H]2C[C@@H]1Sc1ccccc1 | 0.0676 |
| COCCOC(=O)N1C(=O)[C@@]2(c3cc(C#CCNC(N)=O)ccc31)[C@H](C(N)=O)[C@H]1C(=O)O[C@H](c3ccccc3)[C@H](c3ccccc3)N1[C@@H]2c1ccccc1OCCO | -0.129 |
| COC(=O)[C@@]1(Cc2ccc(OC)cc2)[C@H]2c3cc(C(=O)N4CCCC4)n(CCO)c3C[C@H]2CN1C(=O)c1ccccc1 | 0.433 |
| C[N+](C)(C)CCCCCCNC(=O)[C@@H]1C[C@@H]2C(=O)N3CCC[C@H]3C(=O)N2[C@@H]1c1ccc(O)cc1 | -0.0239 |
| O=C1O[C@@H](c2ccccc2)[C@@H](c2ccccc2)N2[C@@H](c3ccc(O)cc3)[C@]3(C(=O)Nc4ccc(C#CCCO)cc43)[C@@H](C(=O)N3CCN(c4ncccn4)CC3)[C@H]12 | -0.512 |
| CC(C)c1ccc(NN2C(C(O)c3ccc(F)cc3)C=CC3C(=O)N(c4ccccc4)C(=O)C32)cc1 (stereo not given) | 0.105 |
| C[N+](C)(C)CCCC[C@@H]1NC(=O)[C@@H]2C[C@H](C(=O)NCCCCCCN)[C@H](c3cccc(OCCO)c3)N2C1=O | 0.095 |

| SMILES | composite z-score |
| --- | --- |
| Cc1ccc(S[C@]2(C(=O)NCC(F)(F)F)CC(=O)N(Cc3cc(C(F)(F)F)cc(C(F)(F)F)c3)[C@@H]2c2ccc(CO)cc2I)cc1 | -0.231 |
| C=C[C@H]1C(C(=O)OCC)=CC[C@@H](c2ccccc2)N1S(=O)(=O)c1ccc(C)cc1 | 0.0077 |
| CCCCN1CC=CC23O[C@@H]4/C=C\CCCOC(=O)C4[C@H]2C(=O)N(CCO)[C@@H]3C1=O (stereo not given in full) | -0.221 |
| CCCCN1CC=CC23O[C@@H]4/C=C\CCC(C)OC(=O)C4[C@H]2C(=O)N(CCCO)[C@@H]3C1=O (stereo not given in full) | -0.252 |
| O=C(NCc1ccc(F)cc1)[C@H]1C[C@H]2C(=O)NCC(=O)N2[C@H]1c1ccc(O)cc1 | -0.0684 |
| CCOC(=O)C[C@H]1[C@H](OC(=O)Cc2ccc3c(c2)OCO3)[C@@H](NC(=O)c2ccc3ccccc3n2)c2cc(OCCCO)ccc2N1C(=O)c1ccccc1 | -0.0269 |
| COc1cc2c(cc1O)C(C1CC1)N(C)CC2 (stereo not given) | -0.0101 |
| COC(=O)C1=CC(CCCO)=CC(c2cccs2)N(Cc2cccc(OC(F)(F)F)c2)C=C1C(=O)OC (stereo not given) | -0.0194 |
| COCCCNC(=O)[C@@]1(Sc2ccc(C)cc2)CC(=O)N(C2Cc3ccccc3C2)[C@@H]1c1ccc(CO)cc1 | -0.227 |
| CN(C)c1ccc(C(O)C2C=CC3C(=O)NC(=O)C3N2Nc2ccccn2)cc1 (stereo not given) | -0.13 |
| COc1ccccc1CN1C(=O)c2ccccc2[C@](Cc2ccccc2I)(C(=O)O)[C@@H]1c1ccc(CO)cc1 | -0.123 |
| CC(C)N1CC=CC23O[C@@H]4C=CCCOC(=O)C4[C@H]2C(=O)N(CCCO)[C@@H]3C1=O (stereo not given in full) | -0.145 |
| COc1ccc(C(=O)Nc2ccc(CN3C(=O)[C@]4(O[C@H](CC(=O)N5Cc6ccccc6C[C@H]5CO)[C@@H]([Si](C)(C)c5ccc(OC)cc5)[C@@H]4C)c4ccccc43)cc2)cc1 | -0.128 |
| Cn1cccc1C(O)C1C=CC2C(=O)N(c3ccccc3)C(=O)C2N1Nc1ccccc1 (stereo not given) | 0.181 |
| CCOC(=O)C[C@H]1[C@H](OC(=O)c2cc3ccccc3oc2=O)[C@@H](NC(=O)CC(C)C)c2cc(OCCCO)ccc2N1C(=O)c1ccc2ccccc2n1 | -0.152 |
| CC[C@@H]1C=C(C(=O)O)[C@H](c2ccccc2)N1S(=O)(=O)c1ccc(C)cc1 | -0.113 |
| C=CC[C@@H](OC(=O)Nc1ccc(SC)cc1)c1ccc(O)c(F)c1 | -0.0991 |
